# In PubChem BioAssay (EPA / NIEHS):
# Results filed as inconclusive are left out. Where a structure was tested more than once in an assay, its records may differ in their call. Active and inactive are the calls of the source. The calls were made as follows: active = hit-call score of the fitted dose curve at least 0.9, where 1 is the maximum; inconclusive = response in the unintended direction; inactive = score below 0.9. Peptide text beside a SMILES is read from it.
# Experiments:
# [1] = molecular target: zebrafish Estrogen Receptor (ESR1), esr1 (gene 259252) (UniProt P57717); experiment: ATG_zfER1_XSP1: Attagene TRANS-FACTORIAL Multi-Species (XSP1) HepG2 Assay for zebrafish Estrogen Receptor (ESR1) (AID 2283772)
# Method in brief: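 Trans-activation readout: transfected zebrafish ER-Gal4 drives a UAS reporter in human HepG2 liver cells. After 24 h compound exposure (medium containing 3 nM 6-alpha-fluorotestosterone), induced reporter transcripts were quantified by RT-PCR with capillary electrophoresis, relative to DMSO.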
# [2] = system: zebrafish Estrogen Receptor (ESR2B), gene 317733; experiment: ATG_zfER2b_XSP1: Attagene TRANS-FACTORIAL Multi-Species (XSP1) HepG2 Assay for zebrafish Estrogen Receptor (ESR2B) (AID 2283773)
# Method in brief: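 Human hepatoma HepG2, transiently transfected with multi-reporter units; exogenous zebrafish ESR2B-Gal4 activity measured. Exposure 24 h alongside 3 nM 6-alpha-fluorotestosterone to partly stimulate AR.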
# [3] = system: frog Estrogen Receptor (ESR2), gene 100174814; experiment: ATG_frER2_XSP1: Attagene TRANS-FACTORIAL Multi-Species (XSP1) HepG2 Assay for frog Estrogen Receptor (ESR2) (AID 2283774)
# Method in brief: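 Multiplexed TRANS-format reporter assay in human hepatoma HepG2: chimeric nuclear receptor-Gal4 activity reported as mRNA induction at 24 h, detected by fluorescent RT-PCR products on capillary electrophoresis and fitted upward from DMSO baseline.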
# [4] = ACEA_AR_agonist_AUC_viability: ACEA Biosciences xCELLigence Real-Time Cell Analysis on Androgen Receptor Agonism for Viability (AID 2283775);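 as to AC50: viability read 80 hours after compound addition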
# Method in brief: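 Viability endpoint from xCELLigence impedance in 22Rv1 prostate cells at 80 h. Eight-point series, 100 uM maximum final.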
# [5] = system: frog Estrogen Receptor (ESR1), gene 398734; experiment: ATG_frER1_XSP1: Attagene TRANS-FACTORIAL Multi-Species (XSP1) HepG2 Assay for frog Estrogen Receptor (ESR1) (AID 2283777)
# Method in brief: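 After transient transfection and 24 h compound treatment, total RNA from HepG2 cells was reverse-transcribed, amplified, FAM-labeled and resolved by capillary electrophoresis. Signal increases were fitted against DMSO controls.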
# [6] = system: zebrafish Estrogen Receptor (ESR2A), gene 317734; experiment: ATG_zfER2a_XSP1: Attagene TRANS-FACTORIAL Multi-Species (XSP1) HepG2 Assay for zebrafish Estrogen Receptor (ESR2A) (AID 2283778)
# Method in brief: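 Gain-of-signal reporter transcription readout from GAL4-UAS units in transiently transfected HepG2 cells, 24 h exposure, 3 nM 6-alpha-fluorotestosterone co-present. Detection by RT-PCR with capillary electrophoresis fluorescence.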
# [7] = molecular target: chicken Estrogen Receptor (ESR1), ESR1 (gene 396099) (UniProt P06212); experiment: ATG_chERa_XSP1: Attagene TRANS-FACTORIAL Multi-Species (XSP1) HepG2 Assay for chicken Estrogen Receptor (ESR1) (AID 2283779)
# Method in brief: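 Gain-of-signal reporter transcription, relative to DMSO, was scored in transiently transfected HepG2 cells after a 24 h dose. Fluorescence intensity of amplified, digested reporter cDNA fragments served as the endpoint.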
# [8] = molecular target: Estrogen receptor (Homo sapiens) (UniProt P03372); experiment: ATG_hERa_XSP1: Attagene TRANS-FACTORIAL Multi-Species (XSP1) HepG2 Assay for human Estrogen Receptor (ESR1) (AID 2283780)
# Method in brief: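 Reporter transcripts from multiplexed GAL4-UAS units driven by NR-Gal4 chimeras in transiently transfected HepG2 were measured by RT-PCR with capillary electrophoresis 24 h post-dose, with 3 nM 6-alpha-fluorotestosterone present; gain-of-signal relative to DMSO.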
# [9] = system: turtle Estrogen Receptor (ESR1), gene 101933533; experiment: ATG_trERa_XSP1: Attagene TRANS-FACTORIAL Multi-Species (XSP1) HepG2 Assay for turtle Estrogen Receptor (ESR1) (AID 2283781)
# Method in brief: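 Cell-based chimeric NR-Gal4 transactivation; HepG2; 24 h dosing; mRNA reporter detected by RT-PCR and capillary electrophoresis fluorescence.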
# [10] = molecular target: GAL4 Transcription Factor (Internal Marker), GAL4 (gene 855828) (UniProt P04386); experiment: ATG_GAL4_XSP1: Attagene TRANS-FACTORIAL Multi-Species (XSP1) HepG2 Assay for GAL4 Transcription Factor (Internal Marker) (AID 2283789)
# Method in brief: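 This background-control endpoint measures GAL4-driven reporter mRNA via RT-PCR and capillary electrophoresis of labelled fragments. Transiently transfected HepG2 cells were treated 24 h, with 3 nM 6-alpha-fluorotestosterone included, and gain-of-signal was fitted against DMSO.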
# [11] = ATG_M_06_XSP1: Attagene TRANS-FACTORIAL Multi-Species (XSP1) HepG2 Assay for M06 Transcription Factor (Internal Marker) (AID 2283790)
# Method in brief: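 This background-control readout tracks M06 reporter mRNA, measured by RT-PCR and capillary electrophoresis. HepG2 cells transiently carrying the GAL4-UAS reporter panel were dosed for 24 h with 3 nM 6-alpha-fluorotestosterone added for partial AR stimulation; increases were scored relative to DMSO.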
# [12] = ATG_M_61_XSP1: Attagene TRANS-FACTORIAL Multi-Species (XSP1) HepG2 Assay for M61 Transcription Factor (Internal Marker) (AID 2283797)
# Method in brief: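 Background-control readout: reporter transcripts measured by RT-PCR and capillary electrophoresis 24 h after dosing transiently transfected HepG2 multi-reporter cells, with 3 nM 6-alpha-fluorotestosterone present. Fitted in the positive direction relative to DMSO.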
# [13] = system: zebrafish Peroxisome Proliferator-activated Receptor gamma (PPARg), gene 557037; experiment: ATG_zfPPARg_XSP1: Attagene TRANS-FACTORIAL Multi-Species (XSP1) HepG2 Assay for zebrafish Peroxisome Proliferator-activated Receptor gamma (PPARg) (AID 2283801)
# Method in brief: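 Trans-activation readout of chimeric zebrafish PPARg–GAL4 in transiently transfected human HepG2 cells, 24 h chemical exposure (medium includes 3 nM 6-alpha-fluorotestosterone). Reporter transcripts measured by RT-PCR and capillary electrophoresis, fitted as gain over DMSO.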
# [14] = molecular target: Luciferin 4-monooxygenase (Photinus pyralis) (UniProt P08659); experiment: CCTE_Simmons_QuantiLum_inhib_2: CCTE's Firefly Luciferase Inhibition Assay, Simmons Lab (AID 2283767);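 as to AC50: potency for inhibitors that lower luciferase luminescence relative to DMSO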
# Method in brief: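 Cell-free QuantiLum luciferase, 5 ng/well; compounds 5 nM–87.5 uM final, 8 conc, 0.5% DMSO; 30 min, 37C, dark. Detection reagent (150 uM D-luciferin, 147 uM dATP, CoA, DTT, pH 7.8 final) injected per well, kinetic luminescence. Triplicate biological replicates.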
# [15] = ACEA_AR_antagonist_AUC_viability: ACEA Biosciences xCELLigence Real-Time Cell Analysis on Androgen Receptor Antagonism for Viability (AID 2283776);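 also: 22Rv1 human prostate cancer cells growing on impedance electrode plates; area under impedance growth curve at 80 h after dosing as viability; hits lower the growth signal relative to DMSO meaning cytotoxicity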
# Method in brief: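 Impedance read-out (RT-CES): area under growth curve at 80 h post-dose, loss of signal scored vs DMSO baseline. 22Rv1 cells; 8-pt 1:4 series, top 100 uM final, ≤0.5% DMSO; biological duplicate.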
# [16] = STM_H9_NormalizedViability: Cytotoxicity Assessment at 120 hours in the Stemina devTOX quickPredict H9 human embryonic stem cell (hESC)-based Assay (AID 2283784)
# Method in brief: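 CellTiter-Fluor RFU, background-subtracted, expressed relative to 0.1% DMSO neutral control by plate. Pluripotent H9 cells; treatment with daily re-dosing. Plates carried 1uM methotrexate (positive) and 5 nM methotrexate (negative) references.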
# AR (gene 367) [17] = molecular target: AR (gene 367) (UniProt P10275); experiment: ACEA_AR_antagonist_80hr: ACEA Biosciences xCELLigence Real-Time Cell Analysis on Androgen Receptor Antagonism for Proliferation (AID 2283787);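 also: 22Rv1 human prostate cancer cells with growth followed by electrical impedance; hits lower the impedance growth signal relative to DMSO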
# Method in brief: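 Using 22Rv1 cells held in assay medium, we dosed compounds (100 uM maximum final, 1:4 serial, eight points, 0.5% DMSO at top) and recorded cell-electrode impedance; the 80 hr timepoint was analyzed against DMSO.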
# [18] = ACEA_ER_AUC_viability: ACEA Biosciences xCELLigence Real-Time Cell Analysis on Estrogen Receptor Agonism for Viability (AID 2283782);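 also: hit means loss of impedance signal meaning reduced cell growth or viability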
# Method in brief: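 Continuous-exposure impedance cell analysis uses T-47D cells in charcoal-stripped serum, eight 1:4 dilutions topping at 100 uM final, biological duplicate. Area under the growth curve at 80 h is fitted against DMSO baseline.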
# [19] = Tanguay_ZF_120hpf_ActivityScore_legacy: (Legacy) Oregon State University Tanguay Lab 120 Hour Post-fertilization zebrafish Assay Score for Activity (AID 2283742)
# Method in brief: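 In this whole-embryo screen, dechorionated zebrafish were exposed from 6 hpf until 120 hpf at 28C under a 0.64% DMSO vehicle. Developmental malformations and death were recorded by brightfield microscopy as binary endpoints.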
# AR (gene 367) [20] = molecular target: AR (gene 367) (UniProt P10275); experiment: ACEA_AR_agonist_80hr: ACEA Biosciences xCELLigence Real-Time Cell Analysis on Androgen Receptor Agonism for Proliferation (AID 2283783);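 also: hits increase impedance growth signal above DMSO baseline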
# Method in brief: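 Real-time cell-growth kinetics were recorded by electrode impedance in 22Rv1 cells exposed to test chemicals up to 100 uM final; the 80 h timepoint served as the readout, fitted upward relative to DMSO controls, in biological duplicate.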
# Chain of AR (gene 367) (P10275 whole entry, looked up): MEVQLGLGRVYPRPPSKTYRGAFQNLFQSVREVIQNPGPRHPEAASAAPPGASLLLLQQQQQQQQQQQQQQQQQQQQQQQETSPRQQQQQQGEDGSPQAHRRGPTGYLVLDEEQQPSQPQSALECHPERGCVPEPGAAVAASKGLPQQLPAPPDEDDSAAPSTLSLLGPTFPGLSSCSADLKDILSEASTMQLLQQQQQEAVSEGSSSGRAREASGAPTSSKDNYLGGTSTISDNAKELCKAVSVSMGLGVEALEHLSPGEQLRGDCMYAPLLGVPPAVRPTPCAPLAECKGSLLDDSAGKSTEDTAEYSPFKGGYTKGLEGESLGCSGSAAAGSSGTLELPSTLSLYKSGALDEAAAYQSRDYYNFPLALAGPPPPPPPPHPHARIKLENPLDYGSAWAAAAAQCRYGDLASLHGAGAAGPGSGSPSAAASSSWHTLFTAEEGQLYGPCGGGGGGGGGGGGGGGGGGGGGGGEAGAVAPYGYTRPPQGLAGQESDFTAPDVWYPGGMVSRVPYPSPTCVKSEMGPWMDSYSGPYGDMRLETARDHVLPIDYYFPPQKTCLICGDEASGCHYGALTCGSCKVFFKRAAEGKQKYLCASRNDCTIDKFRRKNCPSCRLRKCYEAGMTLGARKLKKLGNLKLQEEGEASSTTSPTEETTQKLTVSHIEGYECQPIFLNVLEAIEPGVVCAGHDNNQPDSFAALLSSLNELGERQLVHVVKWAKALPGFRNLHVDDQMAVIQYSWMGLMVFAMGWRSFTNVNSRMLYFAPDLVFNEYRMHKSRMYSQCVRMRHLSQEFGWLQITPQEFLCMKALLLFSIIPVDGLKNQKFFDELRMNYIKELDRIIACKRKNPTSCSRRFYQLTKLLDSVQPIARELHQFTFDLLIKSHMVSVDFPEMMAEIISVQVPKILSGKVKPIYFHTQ
# Chain of Luciferin 4-monooxygenase (Photinus pyralis) (P08659 whole entry, looked up): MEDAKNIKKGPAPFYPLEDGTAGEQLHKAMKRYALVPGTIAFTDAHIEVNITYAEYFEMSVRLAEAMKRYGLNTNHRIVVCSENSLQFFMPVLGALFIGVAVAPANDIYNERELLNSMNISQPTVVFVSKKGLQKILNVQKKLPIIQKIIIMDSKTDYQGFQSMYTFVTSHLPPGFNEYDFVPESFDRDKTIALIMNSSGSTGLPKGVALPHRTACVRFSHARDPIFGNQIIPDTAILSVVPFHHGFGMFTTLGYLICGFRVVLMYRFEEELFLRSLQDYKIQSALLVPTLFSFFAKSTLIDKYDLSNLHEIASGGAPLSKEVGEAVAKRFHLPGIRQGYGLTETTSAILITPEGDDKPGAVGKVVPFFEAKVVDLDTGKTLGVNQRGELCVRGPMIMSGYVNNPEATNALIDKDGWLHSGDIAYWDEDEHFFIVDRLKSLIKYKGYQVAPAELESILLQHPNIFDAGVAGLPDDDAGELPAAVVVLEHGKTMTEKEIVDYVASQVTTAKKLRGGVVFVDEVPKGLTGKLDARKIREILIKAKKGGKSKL
# Chain of zebrafish Estrogen Receptor (ESR1), esr1 (gene 259252) (P57717 whole entry, looked up, the tested form may be a part): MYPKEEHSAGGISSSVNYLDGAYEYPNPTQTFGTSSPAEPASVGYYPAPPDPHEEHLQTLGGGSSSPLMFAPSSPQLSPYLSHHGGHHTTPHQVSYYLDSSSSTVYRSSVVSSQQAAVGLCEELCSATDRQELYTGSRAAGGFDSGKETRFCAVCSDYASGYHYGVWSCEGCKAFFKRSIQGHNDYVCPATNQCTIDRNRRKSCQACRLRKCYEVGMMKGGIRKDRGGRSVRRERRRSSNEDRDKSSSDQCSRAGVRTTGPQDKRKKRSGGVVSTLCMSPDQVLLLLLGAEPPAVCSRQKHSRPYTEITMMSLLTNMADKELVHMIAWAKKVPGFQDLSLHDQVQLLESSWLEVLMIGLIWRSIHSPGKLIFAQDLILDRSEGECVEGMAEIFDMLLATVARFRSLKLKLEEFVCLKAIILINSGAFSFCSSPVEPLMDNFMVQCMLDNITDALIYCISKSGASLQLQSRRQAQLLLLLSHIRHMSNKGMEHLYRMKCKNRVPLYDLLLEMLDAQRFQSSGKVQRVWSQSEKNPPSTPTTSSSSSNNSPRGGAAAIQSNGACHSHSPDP
# Chain of GAL4 Transcription Factor (Internal Marker), GAL4 (gene 855828) (P04386 whole entry, looked up, the tested form may be a part): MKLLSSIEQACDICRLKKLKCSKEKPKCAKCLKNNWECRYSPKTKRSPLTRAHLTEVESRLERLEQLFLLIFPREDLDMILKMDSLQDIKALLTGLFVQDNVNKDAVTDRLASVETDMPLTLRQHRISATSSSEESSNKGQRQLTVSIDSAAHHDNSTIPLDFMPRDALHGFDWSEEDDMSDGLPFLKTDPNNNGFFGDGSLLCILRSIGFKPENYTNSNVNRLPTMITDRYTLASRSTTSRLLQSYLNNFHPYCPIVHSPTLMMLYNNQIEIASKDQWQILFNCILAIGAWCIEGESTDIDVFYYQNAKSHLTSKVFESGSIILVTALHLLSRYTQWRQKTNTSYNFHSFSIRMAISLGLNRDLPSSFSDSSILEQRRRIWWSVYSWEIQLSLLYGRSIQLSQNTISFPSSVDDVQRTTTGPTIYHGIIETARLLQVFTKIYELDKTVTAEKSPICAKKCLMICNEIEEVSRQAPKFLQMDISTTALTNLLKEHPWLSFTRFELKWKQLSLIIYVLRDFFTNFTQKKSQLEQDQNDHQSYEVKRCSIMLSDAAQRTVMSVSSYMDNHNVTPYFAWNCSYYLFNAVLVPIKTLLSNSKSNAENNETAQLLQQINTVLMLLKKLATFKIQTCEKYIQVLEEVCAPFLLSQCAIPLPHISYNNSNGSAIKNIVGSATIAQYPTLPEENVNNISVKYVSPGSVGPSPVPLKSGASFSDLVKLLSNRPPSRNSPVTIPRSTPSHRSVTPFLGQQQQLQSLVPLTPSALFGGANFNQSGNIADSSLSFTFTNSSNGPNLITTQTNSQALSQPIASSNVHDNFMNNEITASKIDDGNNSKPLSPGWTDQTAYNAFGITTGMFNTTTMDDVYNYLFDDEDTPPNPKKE
# Chain of chicken Estrogen Receptor (ESR1), ESR1 (gene 396099) (P06212 whole entry, looked up, the tested form may be a part): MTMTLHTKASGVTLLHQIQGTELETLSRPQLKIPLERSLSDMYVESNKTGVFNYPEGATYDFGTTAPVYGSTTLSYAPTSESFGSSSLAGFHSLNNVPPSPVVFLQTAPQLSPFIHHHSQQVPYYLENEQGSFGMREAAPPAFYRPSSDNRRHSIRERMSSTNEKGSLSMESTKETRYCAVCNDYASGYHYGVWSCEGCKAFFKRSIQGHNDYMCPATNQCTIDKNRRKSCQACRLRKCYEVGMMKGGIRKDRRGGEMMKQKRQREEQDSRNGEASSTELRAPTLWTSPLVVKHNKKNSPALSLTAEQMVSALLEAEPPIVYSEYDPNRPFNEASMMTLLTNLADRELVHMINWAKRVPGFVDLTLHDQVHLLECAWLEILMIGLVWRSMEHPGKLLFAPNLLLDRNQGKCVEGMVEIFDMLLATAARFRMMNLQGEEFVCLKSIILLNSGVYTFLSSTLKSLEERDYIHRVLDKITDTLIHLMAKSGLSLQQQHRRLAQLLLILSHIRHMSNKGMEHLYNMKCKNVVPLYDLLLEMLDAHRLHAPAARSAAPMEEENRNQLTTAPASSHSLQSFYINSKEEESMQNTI
# Chain of Estrogen receptor (Homo sapiens) (P03372 whole entry, looked up, the tested form may be a part): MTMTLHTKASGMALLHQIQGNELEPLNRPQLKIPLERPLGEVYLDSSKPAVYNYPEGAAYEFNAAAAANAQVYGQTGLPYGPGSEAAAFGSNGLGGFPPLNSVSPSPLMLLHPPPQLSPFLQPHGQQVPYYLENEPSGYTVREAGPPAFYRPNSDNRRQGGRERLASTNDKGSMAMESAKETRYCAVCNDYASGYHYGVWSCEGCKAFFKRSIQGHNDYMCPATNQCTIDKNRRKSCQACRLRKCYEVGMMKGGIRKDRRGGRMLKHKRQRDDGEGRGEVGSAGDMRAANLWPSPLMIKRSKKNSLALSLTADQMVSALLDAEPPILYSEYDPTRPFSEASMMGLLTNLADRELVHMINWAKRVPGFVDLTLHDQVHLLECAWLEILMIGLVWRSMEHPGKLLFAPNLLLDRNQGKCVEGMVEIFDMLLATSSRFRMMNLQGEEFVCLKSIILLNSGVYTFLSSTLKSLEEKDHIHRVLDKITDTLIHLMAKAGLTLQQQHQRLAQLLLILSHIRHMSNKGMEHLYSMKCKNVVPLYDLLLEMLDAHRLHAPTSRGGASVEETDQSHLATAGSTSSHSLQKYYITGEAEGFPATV
compound,measurement,setting,value
CC(C)(C)NC(=O)[C@H]1CC[C@H]2[C@@H]3CC[C@H]4NC(=O)C=C[C@]4(C)[C@H]3CC[C@]12C,outcome,[1],inactive
same,AC50,[2],67.2 µM (active)
same,AC50,[3],38.1 µM (active)
same,AC50,[4],78 µM (active)
same,outcome,[4],inactive
same,outcome,[5],inactive
same,outcome,[6],inactive
same,outcome,[7],inactive
same,outcome,[8],inactive
same,outcome,[9],inactive
same,outcome,[10],inactive
same,outcome,[11],inactive
same,outcome,[12],inactive
same,outcome,[13],inactive
COc1ccc(C(=O)c2ccccc2)c(O)c1,AC50,[14],53.6 µM (active)
same,outcome,[4],inactive
same,outcome,[15],inactive
same,outcome,[16],inactive
same,outcome,AR (gene 367) [17],inactive
CC(CCC(=O)O)(c1ccc(O)cc1)c1ccc(O)cc1,outcome,[14],inactive
same,AC50,[15],1.24 µM (active)
same,AC50,[16],49.4 nM (active)
C/C=C/C=C/CCCCCCCO,outcome,[14],inactive
same,AC50,[18],79.4 µM (active)
CCCCC1C(=O)N(c2ccccc2)N(c2ccccc2)C1=O,outcome,[14],inactive
O=c1c(O)c(-c2ccc(O)cc2O)oc2cc(O)cc(O)c12,AC50,[14],68.3 µM (active)
CCCCC/C=C\C/C=C\CCCCCCCC(=O)O,outcome,[14],inactive
same,outcome,[4],inactive
same,AC50,[18],81.4 µM (active)
COC(=O)[C@H](Cc1ccccc1)NC(=O)[C@@H](N)CC(=O)O (H-Asp-Phe-OMe),outcome,[4],inactive
same,outcome,[15],inactive
N#Cc1ccc(C2CCCc3cncn32)cc1 (centres undefined),outcome,[4],inactive
CCCCCCOc1ccc(N)cc1,AC50,[14],28.7 µM (active)
same,AC50,[18],86.8 µM (active)
CCCCNS(=O)(=O)c1ccc(C)cc1,outcome,[4],inactive
CC(C)c1ccc(O)c(C(C)C)c1,outcome,[14],inactive
same,outcome,[4],inactive
same,AC50,[18],79.4 µM (active)
CCc1occc(=O)c1O,outcome,[14],inactive
same,outcome,[4],inactive
same,outcome,[18],inactive
Cc1ccc([N+](=O)[O-])cc1N,outcome,[19],inactive
same,outcome,[4],inactive
same,outcome,[15],inactive
N#Cc1ccc(C(c2ccc(C#N)cc2)n2cncn2)cc1,outcome,[14],inactive
same,AC50,[4],4.94 µM (active)
same,outcome,[18],inactive
same,outcome,AR (gene 367) [17],inactive
CCCCCCCCCCCCc1ccc(O)cc1,outcome,[14],inactive
same,AC50,[4],16.6 µM (active)
CCOC(=O)c1ccccc1C,outcome,[4],inactive
O=S(=O)(O)c1ccc(N=Nc2c(O)ccc3ccccc23)cc1,AC50,[14],24.3 µM (active)
same,outcome,[4],inactive
C=C[C@@]1(C)CC(=O)[C@]2(O)[C@@]3(C)[C@@H](O)CCC(C)(C)[C@@H]3[C@H](O)[C@H](OC(C)=O)[C@@]2(C)O1,AC50,[4],6.78 µM (active)
CC12CCC(CC1)C(C)(C)O2,outcome,[4],inactive
COc1ccc(-c2coc3cc(O)cc(O)c3c2=O)cc1,AC50,[14],9.08 µM (active)
same,outcome,[4],inactive
CC1=CCC2CC1C2(C)C (centres undefined),outcome,[4],inactive
O=C(O)CC(C(=O)O)S(=O)(=O)O (centres undefined),outcome,[4],inactive
c1ccc(Nc2cccc3ccccc23)cc1,AC50,[14],53.8 µM (active)
same,outcome,[4],inactive
same,AC50,[15],2.4 µM (active)
same,AC50,[18],81.4 µM (active)
CCCCC(CC)COS(=O)(=O)O (centres undefined),outcome,[4],inactive
same,outcome,[15],inactive
CC(C)(c1ccccc1)c1ccc(Nc2ccc(C(C)(C)c3ccccc3)cc2)cc1,AC50,[14],53.8 µM (active)
same,outcome,[4],inactive
same,outcome,[18],inactive
CCCCNC(=S)NCCCC,outcome,[4],inactive
CCCCOCCOC(=O)COc1ccc(Cl)cc1Cl,outcome,[4],inactive
CN(C)c1ccc2nc3ccc(=[N+](C)C)cc-3sc2c1,AC50,[14],0.676 µM (active)
same,AC50,[4],20.4 µM (active)
same,AC50,[18],16.5 µM (active)
same,AC50,[16],4500 nM (active)
Nc1ccc(C(=O)O)cc1,outcome,[19],inactive
C1CNCCN1,outcome,[19],inactive
same,outcome,[4],inactive
same,outcome,[18],inactive
O=C(O)c1cc(O)c2ccccc2c1O,AC50,[14],39.9 µM (active)
same,outcome,[4],inactive
same,AC50,[18],26 µM (active)
CC1=CC=C(C(C)C)CC1,outcome,[4],inactive
NC(=O)Nc1ccccc1,outcome,[4],inactive
CC1=NN(c2ccc(S(=O)(=O)O)cc2)C(=O)C1N=Nc1ccccc1 (centres undefined),outcome,[14],inactive
same,outcome,[4],inactive
Fc1ccc(Br)cc1,outcome,[4],inactive
CCCCCCCOC(=O)c1ccc(O)cc1,AC50,[14],76.7 µM (active)
COC(=O)c1ccccc1C,outcome,[14],inactive
same,outcome,[18],inactive
C=C1C[C@H]2[C@@H]3C=C(C)C4=CC(=O)CC[C@]4(C)[C@H]3CC[C@]2(C)[C@@]1(OC(C)=O)C(C)=O,outcome,[4],inactive
CCc1cccc(C)c1N,outcome,[4],inactive
O=C(O)c1ccc2c(c1)C(=O)OC2=O,outcome,AR (gene 367) [20],inactive
same,outcome,AR (gene 367) [17],inactive
Oc1ccccc1Cc1ccccc1O,outcome,[16],inactive
